Assay outcomes deposited in PubChem by several laboratories.
tim10-1 inh: growth inhibitors of tim10-1 mutant yeast, primary screen, luminescence, uHTS; inhibition, % at 20 µM; S. cerevisiae tim10-1 ts strain growth, BacTiter-Glo, 24 h; hit rate 2.2% among 330,000;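 active = inhibition of at least 40%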;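 also: mutant grown at 25 °C; 0% = DMSO wells with yeast and 100% = wells holding no yeast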
tim23-1 inh: growth inhibitors of tim23-1 mutant yeast, primary screen, luminescence, uHTS; S. cerevisiae tim23-1 growth, BacTiter-Glo luminescence, 24 h; inhibition, % at 20 µM; hit rate 1.3% among 330,000; AID 463212, 2010;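 active = growth inhibition of the mutant yeast at or above 50%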;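 also: temperature-sensitive mutant grown at 25 °C; plate controls were DMSO-treated mutant yeast for no effect and medium wells lacking yeast for full effect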
PfHsp90 set2: growth inhibition of PfHsp90-expressing yeast, primary screen, antimalarial PfHsp90 inhibitor project, S. cerevisiae, BacTiter-Glo luminescence, single point, set 2; BacTiter-Glo ATP, 48 h; yeast lacking PDR1 and PDR3 efflux regulators; inhibition, % at 9.4 µM; hit rate 0.32% among 310,000; AID 504621, 2011;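 active = every replicate shows inhibition above about 80%, whatever the replicate mean, limit read from the data; inconclusive = mean inhibition reaches the set limit but some replicate falls short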;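 also: 0% = DMSO neutral controls and 100% = 20 µM radicicol positive controls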
Calb FLC: C. albicans growth inhibition with fluconazole, primary screen, CaCi-2 strain, Alamar Blue fluorescence; growth inhibition, % (concentration not given with the values); hit rate 0.57% among 300,000; C. albicans CaCi-2 (fluconazole-resistant clinical isolate) + fluconazole, 48 h;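 active = growth inhibition above about 58% in most replicates, limit read from the data, passing the limit was not always enough; inconclusive = exactly half the replicates above a set limit; inactive = most replicates below a set limit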;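 also: all wells also contain fluconazole at 8 µg/ml as a sub-toxic cotreatment; 0% = median of DMSO wells and 100% = median of geldanamycin control wells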
SKKanGAS inh: S. pyogenes SKKanGAS growth inhibitors in kanamycin, primary screen, streptokinase expression inhibitor project, SKKanGAS strain, BacTiter-Glo luminescence | 6 h | inhibition, % at 7.5 µM | hit rate 1.3% among 300,000;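 active = mean replicate score, as percent of positive control median, at least 50; inconclusive = mean below 50 but one replicate at or above 50; inactive = mean and every replicate below 50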;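 also: strain carries kanamycin resistance gene driven by streptokinase promoter and grows in 40 µg/ml kanamycin; loss of luminescence reflects streptokinase promoter inhibition or plain growth inhibition; 0% = median of DMSO wells and 100% = positive control at its reference dose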
TIM10 inh: growth inhibitors of isogenic TIM10 control yeast, primary screen, counter-screen for tim10-1 yeast inhibitor project, luminescence, uHTS; inhibition, % at 10 µM; AID 463195, 2010; S. cerevisiae TIM10 strain growth, BacTiter-Glo luminescence, 24 h; hit rate 1.4% among 330,000;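 active = inhibition of 40% or more at the single tested concentration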;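 also: wild-type TIM10 isogenic control strain grown at permissive 25 °C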
Starred values were filed as active, the others as inactive; u = inconclusive; x = no result shown. Shown are actives, neighbours in structure and some others; about 4.7% of the full set was active somewhere.

SMILES | tim10-1 inh | tim23-1 inh | PfHsp90 set2 | Calb FLC | SKKanGAS inh | TIM10 inh
CC1CCN(C(=O)CNC(=O)c2ccc(Br)o2)CC1 | -8 | -13 | 3 | x | x | -3
Cc1ccn2c(Nc3ccccc3C)c(-c3ccccn3)nc2c1 | 4 | 46 | -6 | 55 | 96* | 39
COc1ccc(C)cc1Nc1n[n+](-c2ccccc2)c(-c2ccc(N(C)C)cc2)s1 | -22 | -10 | 1 | 105* | 8 | 8
O=C(Nc1ccc(C(=O)NCCCN2CCN(c3ccccc3)CC2)cc1)C1=CSCCO1 | 4 | 5 | 9 | 4 | -1 | 10
Cc1cccc(-c2cc(C(=O)Nc3sc(C)c(C)c3C(N)=O)c3ccccc3n2)c1 | 30 | 32 | 1 | u | 13 | 12
CCc1ccccc1NC(=S)NN | 14 | 9 | x | 1 | 0 | -10
CCOC(=O)N1CCN(C(=O)c2ccc3oc(CCCc4ccccc4)nc3c2)CC1 | 12 | 12 | 18 | 4 | 9 | 18
Cc1ccc(OCCn2c(NC(=O)c3ccco3)nc3ccccc32)cc1 | -34 | -2 | -16 | x | 66* | -4
O=C(Nc1nncs1)c1cccc(S(=O)(=O)N2CCc3ccccc32)c1 | 2 | 10 | -19 | 1 | 4 | -9
COc1cccc(C=NCCCN=Cc2cccc(OC)c2O)c1O | 9 | 29 | -13 | 2 | -1 | 7
CCCc1cc(=O)oc2cc(OCC(=O)NCc3ccccn3)ccc12 | 1 | 12 | 14 | -7 | 2 | 12
O=C(NC(NC(=S)Nc1c(Cl)cccc1Cl)C(Cl)(Cl)Cl)OCc1ccccc1 (stereo unspecified) | -7 | -19 | 12 | 13 | 77* | -16
CCCCCCCC/C=C\CCCCCCCC(=O)NCCO | 29 | 12 | 109* | x | x | -2
C=CCNC(=O)/C(C#N)=C/c1cn(-c2ccccc2)nc1-c1ccc(OC)c([N+](=O)[O-])c1 | x | x | -9 | 9 | 6 | x
O=C(NC1CCCCC1)C(c1ccncc1)N(Cc1ccc(F)cc1)C(=O)c1ccccn1 (stereo unspecified) | 2 | 4 | -9 | 8 | 0 | -13
Cc1onc(-c2ccccc2)c1C(=O)NNC(=S)NC(=O)c1ccc(Br)cc1 | x | x | -16 | u | 125* | x
CCOc1ccc(NC(=O)CN(C)C(=O)c2ccccc2SCc2c(C)noc2C)cc1OCC | -12 | -1 | x | 5 | -2 | -6
CCCN(CCC)C(=O)c1cn(CC)c2ccc(S(=O)(=O)N3CCCCC3)cc2c1=O | -4 | 1 | 6 | -8 | -1 | -8
C/C(=N\Nc1nc(-c2ccccn2)nc2ccccc12)c1ccc(F)cc1 | 6 | 30 | 3 | 1 | -2 | 28
O=C(Nc1cccc(F)c1)c1ccc2ncsc2c1 | -26 | 37 | 1 | 111* | -3 | 10
COC(=O)C1CCN(Cc2c(C(=O)N3C[C@@H](C)O[C@@H](C)C3)nc3ccc(Cl)cn23)CC1 | -9 | 7 | 2 | 87* | 0 | 10
COc1cc(OC)cc(-c2nnc(NC(=O)c3ccc4c(c3)OCCO4)o2)c1 | 27 | -11 | -53 | -14 | 109* | -9
CCOc1ccc(N2C(=O)CC(N3CCC(O)(c4ccc(Br)cc4)CC3)C2=O)cc1 (stereo unspecified) | 39 | 24 | u | -23 | 4 | 16
Cc1nc(-n2[nH]c3c(c2=O)CCCC3)[nH]c(=O)c1Cc1ccccc1 | 14 | -5 | 71 | 89* | 95* | 7
COc1cccc(/C=N/NC(=O)c2ccoc2C)c1O | -10 | 42 | 4 | -5 | 77* | 23
SMILES | tim10-1 inh | tim23-1 inh | PfHsp90 set2 | Calb FLC | SKKanGAS inh | TIM10 inh
O=C(Nc1ccccc1)OCN1C(=O)c2ccccc2C1=O | 14 | 28 | 12 | 69* | 1 | -6
CN(c1cccc(Cl)c1)S(=O)(=O)c1cccc(C(=O)Nc2nc3ccccc3[nH]2)c1 | 39 | 48 | 16 | 20 | 90* | 27
CCC1=NN2C(=N)/C(=C\c3cccn3-c3ccc(C)cc3C)C(=O)N=C2S1 | 31 | 41 | 94* | u | 32 | 34
CCN(CC)S(=O)(=O)c1cccc(C(=O)NCC(c2ccccc2)N(C)C)c1 (stereo unspecified) | -8 | 43 | 107* | -9 | -3 | 14
CCOc1cc(C(N)=O)cc(Cl)c1OCc1ccccc1 | 4 | 26 | 11 | 112* | -4 | 1
CCCCNc1c(-c2cccc(SC3CCCCC3)c2)nc2ccc(Cl)cn12 | 16 | 20 | 4 | 14 | 27 | 7
COCCCn1c(O)c(/C=C2\N=C(C#N)C(=Nc3ccc(C)cc3)O2)sc1=S | 9 | 13 | 0 | 3 | 53* | 11
NC(=O)CN1C(=O)C(O)(CC(=O)/C=C\c2ccc3c(c2)OCO3)c2ccccc21 (stereo unspecified) | 6 | -3 | 7 | -16 | -8 | -3
CC1=CC(C)(C)Nc2ccc(OC(=O)CN3C(=O)c4cccc5cccc(c45)C3=O)cc21 | x | x | -13 | 40 | 3 | x
COc1ccccc1N=Nc1ccc(O)c2ncccc12 | 8 | 32 | 99* | 97* | 94* | 18
Cc1ccc(-n2c(-c3ccc(Cl)cc3)c[n+]3c2CCC3)cc1 | -10 | -24 | 14 | 5 | 3 | -14
O=C(N/N=C/c1cc([N+](=O)[O-])ccc1O)c1c[nH]c2ccccc12 | 14 | -9 | 16 | 2 | 66* | 1
Cc1[nH]n(-c2ncc(-c3ccccc3)s2)c(=O)c1C(c1ccc(Cl)cc1)C(C#N)C#N (stereo unspecified) | 34 | 47 | -29 | -1 | 61* | 31
C[C@@H](NC(=O)/C(C#N)=C/c1ccc(O)c(O)c1)c1ccccc1 | 9 | 21 | -17 | x | x | 3
Cc1ccc(S(=O)(=O)N(C)c2ccc(OCC(=O)Nc3nnc(C4CC4)s3)cc2)cc1 | x | x | 3 | 63* | 9 | x
Cc1ccc(Cl)cc1N1CCN(C(=O)c2cn(C)c(=O)c3c2c2ccccc2n3C)CC1 | 34 | 24 | -32 | -11 | 82* | 11
COc1ccccc1NS(=O)(=O)c1cccc(NC(=O)c2cncc(Br)c2)c1 | -5 | 1 | x | x | x | -8
Cc1ccc(S(=O)(=O)N(C)c2ccc(C(=O)NCc3cccnc3)cc2)cc1 | 4 | 4 | -1 | x | -3 | 7
C=CCc1c(C)nc(-c2ccccc2)nc1N/N=C(\C)c1ccc(N)cc1 | 27 | 32 | -2 | -4 | 1 | 28
